Laboratory results as given in PubChem BioAssay (NCATS).
“And” between values parts separate entries of the source, which are not always exact repeats. Equal entries are not always repeated. Records with an inconclusive call do not appear. The source made the active and inactive calls. Calls come from the whole dose curve; as a rule, active = well fitted activation curve with a large enough effect in the signal ratio (not every such curve was filed as active); inconclusive = small, poorly fitted or top-dose-only effect, or a change in a side signal; inactive = flat fitted curve, though single readings scatter; the % refers to the signal ratio.

Experiment: qHTS assay for small molecule activators of the p53 signaling pathway (AID 651743); note: series mostly up to about 92 µM; % of control where 0% means no effect
Conditions: HCT-116 p53RE-bla, beta-lactamase FRET ratio, 16 h; activation: active compounds read high
Procedure, shortened: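 Read-out is fluorescence intensity from the LiveBLAzer B/G FRET substrate, added for 2 hours at room temperature after HCT-116 p53RE-bla cells had been incubated with compounds for 16 hours at 37 C.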

SMILES	activation
CCCN(CCC)C(=O)SCC	0.439% (inactive) and 11.8% (inactive)
ClCCCl	0.154% (inactive) and -1.95% (inactive) and -0.964% (inactive)
CCC(O)OC(O)CC (configuration not stated)	0.0103% (inactive) [middle of 4 runs]
C=Cc1ccccc1Cl	-0.152% (inactive)
c1ccc2c(c1)c1cccc3ccc4cccc2c4c31	8.13% (inactive) and 3.99% (inactive)
Cc1cccc([N+](=O)[O-])c1C	-0.524% (inactive) and 0.427% (inactive)
CCCCCCCCO	-2.87% (inactive) and -7.85% (inactive) and -0.202% (inactive)
CC(C)=CCCC(C)CCO (configuration not stated)	0.545% (inactive) and -1.78% (inactive)
CCO[Si](CCCN)(OCC)OCC	-1.64% (inactive) and -2.02% (inactive)
Clc1cc(Cl)c(Cl)cc1Cl	-2.65% (inactive) and -1.28% (inactive)
CCO	-1.86% (inactive)
C=CC(=O)OCCOCCOCCOCCOC(=O)C=C	28.9% (inactive) and 15.6% (inactive)
Clc1cc(Cl)c(Cl)c(Cl)c1Cl	-3.68% (inactive) and 2.1% (inactive)
CCCCC(CC)CN (configuration not stated)	-5.5% (inactive) and 1.33% (inactive)
c1ccc2c(c1)[nH]c1ccccc12	0.0697% (inactive) and -3.97% (inactive)
Nc1ccc(Cl)cc1Cl	-2.62% (inactive) and -5.11% (inactive)
CC1=CC(C)(C)Nc2ccccc21	-2.38% (inactive) and -0.537% (inactive)
